ST2 inh = blocks human ST2 binding to IL-33; AlphaLISA ST2-Fc/biotin-IL-33 interaction, 1 h; inhibition, % for hits at 17 µM; 78,000 compounds, 2.3% hits; AID 1259354; in the data active = inhibition above about 30%
Target sequence (Q01638 whole entry, looked up): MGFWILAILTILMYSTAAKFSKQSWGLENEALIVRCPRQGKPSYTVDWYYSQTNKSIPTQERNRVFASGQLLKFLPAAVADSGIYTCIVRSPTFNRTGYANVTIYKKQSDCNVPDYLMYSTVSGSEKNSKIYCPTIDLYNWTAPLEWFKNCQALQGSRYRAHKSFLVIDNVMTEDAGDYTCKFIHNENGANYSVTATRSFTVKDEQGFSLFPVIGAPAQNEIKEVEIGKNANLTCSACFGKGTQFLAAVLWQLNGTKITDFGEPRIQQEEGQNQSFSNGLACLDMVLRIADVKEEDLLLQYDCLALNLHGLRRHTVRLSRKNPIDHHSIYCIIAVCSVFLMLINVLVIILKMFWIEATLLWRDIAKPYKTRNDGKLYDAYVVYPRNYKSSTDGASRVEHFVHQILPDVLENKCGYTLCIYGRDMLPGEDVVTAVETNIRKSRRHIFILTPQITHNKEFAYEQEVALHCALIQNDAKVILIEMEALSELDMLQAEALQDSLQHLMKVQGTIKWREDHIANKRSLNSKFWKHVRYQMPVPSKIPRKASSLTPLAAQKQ
Active calls of the source: *; i = inactive; ! = not confirmed by another sample. The sample as a whole holds a higher share of hits than the screen did.

SMILES	ST2 inh
O=C(O)c1cccc(NC(=O)c2ccc(-c3ccccc3)cc2)c1	i
CCCC(=O)NCCCc1nc2ccccc2[nH]1	i
Cc1ccccc1C1C(C#N)=C(N)OC2=C1C(=O)CC(C)(C)C2 (stereo not given)	i
CCOC(=O)c1c(NC(=O)c2sc3ccccc3c2Cl)sc2c1CCN(C)C2	38%*
CC1CCCN(C(=O)Nc2cccc(NC(=O)N3CCCC(C)C3C)c2)C1C (stereo not given)	i
O=C1CN(C(=O)c2ccccc2)C(=O)CN1C(=O)c1ccccc1	i
CCCCCCCCCC[C@H](C(=O)O)[C@]1(C(=O)O)CCC(=O)O1	i
Cc1ccc(S(=O)(=O)Cc2noc([C@@H]3C[C@@H](O)CN3Cc3ccc(C(F)(F)F)cc3)n2)cc1	i
CC1CN(C(=O)Cn2cnc3c2c(=O)n(C)c(=O)n3C)CC(C)O1 (stereo not given)	95%*
COc1ccccc1NC(=O)CN(C)S(=O)(=O)c1ccccc1	i
Cc1oc2cc(O)ccc2c(=O)c1-c1ccc(F)cc1	i
CC(C)c1ccccc1NS(=O)(=O)c1ccc(F)cc1	i
CSc1ccccc1NC(=O)c1cnc2n(c1=O)CCS2	i
CCCCc1cc(C[C@H]2CNCC[C@H]2CC(=O)N2CCc3cc(OC)c(OC)cc3C2)no1	i
COc1cccc(/C=C2/C(=O)NN(c3ccc(C)c(Cl)c3)C2=O)c1OCC#N	i
CCn1cnc2cc(NCc3ccc(OC)c(OC)c3)ccc21	i
C=CCOc1ccc(/C=C2\C(=O)N(c3ccc(Cl)c(C(=O)O)c3)N=C2C)cc1OC	i
COc1ccc([N+](=O)[O-])cc1NC(=O)C(Cl)(Cl)Cl	i
CCN(CC)S(=O)(=O)c1ccc(C(=O)N=c2sc3cc(Cl)ccc3n2C)cc1	i
COc1ccc(OC)c(Nc2cc(C)nc3c(C)c(C)ccc23)c1	37%*
CCC(CC)NC(=O)c1c(-c2c(Cl)cccc2Cl)noc1C	i
O=C(NCc1ccc(Cl)cc1)C(=O)Nc1ccc([N+](=O)[O-])cc1	i
CCOC(=O)c1ccc(N2COc3ccc4ccccc4c3C2)cc1	i
Cc1csc(=Nc2ccccc2)n1CC(=O)c1ccccc1	36%*
O=C1CSC(c2ccccc2Cl)N1c1ccccc1 (stereo not given)	i
SMILES	ST2 inh
COC(=O)C1C(=O)C2=C(CC1C)NC(C)=C(C(=O)OC(C)C)C2c1ccc(O)c(OC)c1 (stereo not given)	i
COc1ccccc1NC1=CC(=NS(=O)(=O)c2ccc(F)cc2)c2ccccc2C1=O	95%*
Cc1cccc2[nH]c(-c3ccc(NC(=O)c4ccc(N)cc4)cc3)nc12	i
O=C(Cc1c(C(=O)O)[nH]c2ccccc12)NCc1ccccn1	i
O=C(Nc1cccc(NC(=O)c2cncc(Br)c2)n1)c1cncc(Br)c1	i
O=C(CN1C(=O)C2C3C=CC(C3)C2C1=O)Nc1ccc(I)cc1 (stereo not given)	i
CCOC(=O)c1nn(CCc2scnc2C)c2c1CN(C(=O)c1scc3c1CCCC3)CC2	i
Cn1c(N2CCOCC2)nc2cc(C(=O)Nc3cnc4n3CCCC4)ccc21	i
Cc1ccc(NC(=O)c2ccc([N+](=O)[O-])cc2)cc1F	i
Cn1c(=O)cc2c3c(c(Br)ccc31)C(=O)c1ccccc1-2	i
Cc1ccc(C)c(OCc2cc(C(=O)N(C)Cc3ccc(-n4cccn4)cc3)no2)c1	i
COc1cc(OC)c(C=Nc2ccc(O)cc2)cc1Br	51%*
CCOC(=O)c1[nH]c(C)c(C(=O)N2CCc3c(ncnc3N(C)C)C2)c1C	i
CC(=O)NS(=O)(=O)c1ccc(NC(=O)CSc2ccccc2)cc1	i
O=C(CCCn1cnc([N+](=O)[O-])n1)Nc1cccnc1Cl	i
O=C1C(Nc2ccc(O)cc2)=CC(=NS(=O)(=O)c2ccc(Cl)cc2)c2ccccc21	87%*
O=C(N[C@H]1C[C@H]2C(=O)NC[C@@H](CCC(=O)N3CCN(c4ccccc4)CC3)N2C1)C1CC1	i
O[C@H]1[C@H](NCc2ccc(OC(F)(F)F)cc2)[C@H]2CO[C@H](O2)[C@@H]1N1CCOCC1	64%*
COc1cc(NCC2(c3ccccc3)CCN(C)CC2)ncn1	31%*
COc1ccc(CN2CCCC(Nc3ccc(F)cc3)C2)c(OC)c1OC (stereo not given)	i
COc1ccc(CNC(=O)C2(S(=O)(=O)c3ccc(C)cc3)CC2)cc1	i
CC1CCN(c2ncnc3ccccc23)CC1	i
COCc1ccc(C(=O)NCc2ccc3c(c2)n(C)c(=O)n3C)o1	i
N#Cc1ccc2nc([C@H]3CCN(C4CCOCC4)C3)[nH]c2c1	i
CCc1cccc(-n2c(-c3ccco3)nc3c(cnn3-c3ccc(F)cc3)c2=O)c1	i
SMILES	ST2 inh
O=C(Cc1c(C(=O)O)[nH]c2ccc(Cl)cc12)NCC1CCCO1 (stereo not given)	i
COc1ccc(F)c(-c2ccccc2OC(C)C(N)=O)c1 (stereo not given)	i
COc1ccc(C2C(C(=O)NCCN(C)C)c3cc(OC)c(OC)cc3C(=O)N2C)cc1 (stereo not given)	33%*
O=C(Nc1ccc(F)cc1[N+](=O)[O-])c1cnc2n(c1=O)CCS2	i
COC(=O)c1ccc(C(=O)Nc2nc3ccc(S(C)(=O)=O)cc3s2)cc1	i
Cc1ccc(C)c(S(=O)(=O)N2CCCCC2C(=O)O)c1 (stereo not given)	i
C=CCNc1ncnc2c1cnn2-c1ccccc1	i
